# High-throughput results: PubChem BioAssay, Columbia University Molecular Screening Center
# E-sel TNF inh: blocks E-selectin expression induced by TNF alpha. HUVEC TNFa-induced E-selectin immunofluorescence, high content. inhibition, % at 2 µM. hit rate 0.71% among 120,000. AID 1246;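 active means inhibition above the batch mean plus 3 SD, and confirmed as a hit on visual image review, cut at about 43% in these data; inconclusive means passes the inhibition cutoff but fails visual image review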
# TNFa cytotox: HUVEC cytotoxicity counter-screen, TNF alpha stimulated; HUVEC TNFalpha-stimulated, Hoechst cell count, imaging; cell count reduction, % at 2 µM; hit rate 0.17% among 93,000; AID 848;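 active means cell count reduction exceeding the screen mean by over 5 SD, scaled to untreated wells per plate, cut at about 78% in these data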;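 further: cells counted after 24 h of TNF alpha exposure following the 1 h pretreatment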
# VCAM1 TNFa inh: reduces TNF alpha induced VCAM1 expression in HUVEC. HUVEC TNFa-induced VCAM-1 immunofluorescence, high-content imaging. hit rate 0.48% among 95,000. AID 802. inhibition, % at 2 µM;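 active means inhibition above the batch mean plus 3 SD, with images confirmed as a hit by eye, cut at about 37% in these data; inconclusive means inhibition above that limit but hit not confirmed in images; inactive means inhibition not above that limit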
# F-actin modifier: cytoskeleton assembly modification; AID 836; hit rate 0.18% among 91,000; inhibition, % at 2 µM; HUVEC TNFa F-actin phalloidin imaging, high content;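 active means inhibition above the batch mean plus 3 SD and confirmed as a hit by visual image inspection, cut at about 30% in these data, passing the limit was not always enough; inconclusive means above the inhibition threshold but rejected on visual inspection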
# A number is an active result; . = inactive; ? = inconclusive; / = not tested or not shown. The list is not random: actives were taken first. Their share in the collection is about 1%.
SMILES,E-sel TNF inh,TNFa cytotox,VCAM1 TNFa inh,F-actin modifier
CCOc1cc(C(=O)NCCCn2ccnc2)cc(OCC)c1OCC,88,/,/,/
Cc1cc(C)n(-c2nc3ccccc3nc2N2CCC(C)CC2)n1,.,.,.,.
CC(=O)c1cccc(Nc2nc(-c3cccc([N+](=O)[O-])c3)cs2)c1,.,.,38.8,.
CCCCCCCCCCn1c2c(c(=N)c3c1CCC3)CCC2,/,.,87,.
CC(C)n1cc(NC(=O)C2CC(c3cccc(Br)c3)=NO2)cn1 (configuration not stated),.,.,.,.
CN(C)CCNC(=O)/C(=C/c1ccc(-c2ccc(Cl)cc2)o1)NC(=O)c1ccccc1,93.5,/,/,/
CC1CCN(S(=O)(=O)c2ccc3c(c2)C(=NO)c2cc(S(=O)(=O)N4CCC(C)CC4)ccc2-3)CC1,/,.,.,.
CC1CC(C)(C)NC(=S)N1CC(=O)NCc1ccccc1Cl (configuration not stated),.,/,/,/
COc1ccc(C(CC(=O)NCc2ccccc2)Sc2n[nH]c(-c3ccccc3)n2)cc1 (configuration not stated),92,/,/,/
Cc1c(Nc2cc(Cl)c3nonc3c2[N+](=O)[O-])c(=O)n(-c2ccccc2)n1C,99.9,/,/,/
CCOc1cc(/C=C2/C(=O)N(c3ccccc3)N=C2C)ccc1OC(=O)c1ccco1,.,.,44.2,.
Cc1cc(NC(=O)NC(=O)c2cccc(OC(F)(F)C(F)F)c2)n[nH]1,.,.,91,.
COc1ccc2ccccc2c1C1CC(=O)N2CN(C3CCCCC3)CSC2=C1C#N (configuration not stated),/,.,.,.
COc1ccc(N(Cc2ccccc2)S(=O)(=O)c2cccc(C(=O)NC3=NCCS3)c2)cc1,.,.,.,.
CN(C(=S)Nc1ccccc1)c1ccccc1,.,/,/,/
Cc1ccc(C2(O)CN(c3ccccc3C)C3=[N+]2CCS3)cc1 (configuration not stated),64,/,/,/
Cc1cccc(C(=O)NNC(=O)Nc2ccccc2)c1,64.5,/,/,/
CC(=O)N[C@@H](Cc1c[nH]c2ccccc12)C(=O)OCC(=O)Nc1ccc(S(=O)(=O)N(C)C)cc1,75,/,/,/
C=C(C)Cn1c(=O)c(NC(=O)c2ccccc2)c2n(c1=S)CCC2,.,.,.,.
CCN(CC)c1ccc2cc(-c3nc4ccccc4[nH]3)c(=O)oc2c1,.,.,.,47.6
COc1cc(-c2nnc(-c3ccccc3)o2)cc(OC)c1OC,.,.,.,.
CCN(CC)c1ccc(NC(=O)C2CC3CCC2C3)cc1 (configuration not stated),96,/,/,/
COc1ccc(C(=O)/C=C/c2ccc(F)cc2)c(OC(=O)c2ccc([N+](=O)[O-])cc2)c1,70,.,.,.
Cc1cc(N2CCOCC2)c2c(N)c(C)cc(C)c2n1,.,/,100.0,/
c1cnc(SCCOc2cccc3ccccc23)nc1,.,.,.,/
SMILES,E-sel TNF inh,TNFa cytotox,VCAM1 TNFa inh,F-actin modifier
Cc1cc(C)nc(N/N=C/c2ccc3c(c2)OCCO3)n1,.,/,/,/
Cn1c(=O)c(=O)n(C)c2cc(S(=O)(=O)N3CCc4ccccc43)ccc21,57,.,.,.
OC1(c2cccc(C(F)(F)F)c2)CCN(c2ncnc3c2[nH]c2ccc(F)cc23)CC1,/,.,54,.
O=C(O)CCN(CCC(=O)O)c1ccccc1,.,.,.,.
O=S(=O)(c1ccc2c(c1)C(=NO)c1cc(S(=O)(=O)N3CCCCC3)ccc1-2)N1CCCCC1,.,90.3,99.8,59.6
CC(C)(C)NC(=O)C1N(c2cccnc2)C(=O)C2C(C(=O)Nc3ccccc3F)C3(C)C=CC21O3 (configuration not stated),.,.,.,72.5
Oc1ccc(N2CCN(c3ncnc4sc(-c5ccccc5)cc34)CC2)cc1,100,/,/,/
Fc1ccc2[nH]c3c(N4CCN(c5ccccc5)CC4)ncnc3c2c1,.,/,/,/
CCOC(=O)c1cc(-c2ccccc2)sc1NC(=S)Nc1cccc(C)n1,54,.,.,.
Cc1cc([N+](=O)[O-])nn1CCCC(=O)Nc1sc2c(c1C(N)=O)CCC(C)C2 (configuration not stated),84.2,/,/,/
CCC(=O)Nc1ccc(-c2nnc(SCc3ccc(C(=O)Nc4nccs4)cc3)n2CC)cc1,.,.,.,.
CCc1cc(=O)[nH]c(-n2[nH]c(-c3ccccc3)cc2=O)n1,.,/,/,/
O=S(=O)(/C(=C/c1ccc(C(F)(F)F)cc1)c1nc2ccccc2[nH]1)c1ccccc1,99,/,/,/
Nc1c(S(=O)(=O)c2cccs2)c2nc3ccccc3nc2n1CCc1ccccc1,.,.,.,.
Cn1c(=O)n(Cc2ccccc2F)c2ccccc21,.,.,.,.
O=C(O)CC1SC(=Nc2cccc(O)c2)NC1=O (configuration not stated),.,/,/,/
CCN(CC)c1ccc2cc(-c3nc4ccccc4n3C)c(=O)oc2c1,/,.,70.5,.
Cc1cc(C)nc(SCC(=O)Nc2ccc(S(=O)(=O)N3CCCCC3)cc2)n1,.,.,.,.
O=C(CSc1nc2ccccc2c(=O)n1NC(=O)Cc1ccccc1)NCc1ccccc1,.,.,.,.
CCn1c(=O)cc(SCC(=O)N2CCN(C3CCCCC3)CC2)c2ccccc21,67,.,.,.
COCCNC(=O)c1ccc(N(C)S(=O)(=O)c2ccc(OC)c(OC)c2)cc1,99.9,.,.,.
COc1ccc(NC(=O)N2CCn3c2nc2ccccc23)cc1,.,.,58,.
CC(C(=O)O)C1SC(=O)NC1=O (configuration not stated),70,.,.,.
Cn1c(SCC(=O)N2CCOCC2)nnc1-c1cccc(NC(=O)c2ccccc2)c1,64,.,.,.
O=C(/C=C/Nc1cccc(C(F)(F)F)c1)c1ccc(Oc2ncccn2)cc1,64.2,.,.,.
SMILES,E-sel TNF inh,TNFa cytotox,VCAM1 TNFa inh,F-actin modifier
Cc1c(C(=O)N2CCN(c3ccccc3F)CC2)sc2ncn(CC(=O)N3CCOCC3)c(=O)c12,.,.,.,88
CN(C(=S)Nc1ccc(Oc2ccccc2)cc1)c1ccc(O)cc1,87,/,/,/
COc1ccc(Nc2cc(C(=O)NCCCN3CCN(C)CC3)c3ccccc3n2)cc1OC,.,/,/,/
CCc1ccc(-c2nc(CS(=O)CC(=O)NCc3cccnc3)c(C)o2)cc1 (configuration not stated),.,/,/,/
Cn1c(SCc2ccc(C#N)cc2)nnc1-c1cccc(Cl)c1,60,.,.,.
COc1cc(S(=O)(=O)NCCN2CCOCC2)c(OC)cc1Cl,.,.,.,.
Cc1ccc2[nH]c3c(c2c1)CCCC3=O,.,.,.,.
c1ccc(-c2nc(NCc3cccnc3)c3ccccc3n2)cc1,.,.,.,.
Cc1cc(S(=O)(=O)NCCN2CCOCC2)c(C)s1,.,.,.,65
CC1CCN(C(=O)/C(=C/c2ccccc2Cl)c2ccccc2)CC1,.,.,.,.
CCCC(C(=O)NC1CCCC1)N(CC1CCCO1)C(=O)c1snc(C(N)=O)c1N (configuration not stated),/,.,.,.
COC(=O)CN1C(=S)N(c2ccc(Cl)cc2)C(=O)C1CC(=O)Nc1ccc(Cl)cc1 (configuration not stated),57,/,/,/
CCOc1ccccc1NC(=O)/C=C/c1ccccc1[N+](=O)[O-],.,/,/,/
COc1ccc(Cl)c(NC(=O)Nc2c(C)n(-c3ccccc3)c(=O)n2C)c1,.,.,94,.
COc1cc(C(=O)N/N=C/c2ccsc2C)cc(OC)c1OC,.,.,57,.
CC(CN1CCOCC1)C(=O)c1ccccc1 (configuration not stated),.,.,.,.
c1ccc(Nc2ccc3c4c(cccc24)CC3)cc1,.,.,.,.
COc1ccc(NC(=O)/C(Cl)=C(/Cl)S(=O)Cc2ccccc2)cn1 (configuration not stated),/,99,88,.
COC(=O)c1cc2ccsc2n1Cc1nc(-c2cccc(Cl)c2)oc1C,82,.,.,.
O=C(OCn1ncc(Cl)c(Cl)c1=O)c1ccccc1Cl,100,.,.,.
COc1ccc(C(O)C(CN2CCOCC2)c2ccccc2)cc1F (configuration not stated),.,.,.,.
